Compounds with a hit are over-represented: about 2.2% of the library has one in this group of screens.
LGR2 antag = blocks bursicon-induced cAMP signaling via Drosophila LGR2; HEK293 LGR2, CRE-luciferase, bursicon-stimulated, 4 h; 0.35% of 380,000 active; inhibition, % at 9.99 µM;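 active = drop in luminescence signal, shown as inhibition above about 50% in the replicate tests, limit read from the data, passing the limit was not always enough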;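 note: agonist challenge used bursicon conditioned medium at about half maximal strength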
EWS-Fli block = EWS/Fli transcriptional activity inhibition; A673 NR0B1-luciferase reporter, viability-normalised; inhibition, % at 12.6 µM; 0.67% of 350,000 active;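 active = mean inhibition of at least 50% after viability correction, with every replicate also passing that limit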;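 note: firefly luciferase signal divided by Alamar Blue viability fluorescence both relative to DMSO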
TRPM1 prom inh = reduces MITF-dependent TRPM1 promoter luciferase signal | SK-MEL-5 TRPM1 promoter luciferase, 24 h | inhibition, % at 12.5 µM | 0.83% of 330,000 active;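 active = mean inhibition across replicates of 60% or more, whatever share of single replicates reaches that level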
Shn3 inh set2 = Schnurri-3 reporter inhibition in Clone20 osteoblasts; Clone20 osteoblast Shn3 3'UTR firefly luciferase, 24 h; inhibition, % at 12.5 µM; 0.52% of 360,000 active;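 active = mean inhibition of at least 75% with every replicate also reaching 75%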;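 note: 0% = median of neutral control wells and 100% = pilot-screen positive control compound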
PAX8 inh HTS = lowers PAX8-driven luciferase in RMG-I cells; RMG-I TPO-luciferase reporter, SteadyGlo, 24 h; inhibition, % at 12.6 µM; 1.2% of 360,000 active;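 active = mean replicate inhibition at least 60% with every replicate also reaching 60%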;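 note: luciferase light reporting Pax8 driven TPO promoter activity; plate controls were median of neutral control wells for no effect and mitoxantrone controls for full effect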
EBV LMP1 NFkB = reduces LMP1-driven NF-kappaB luciferase signal. LMP1-induced NF-kappaB luciferase reporter cells, luminescence. 0.69% of 350,000 active. inhibition, % at 12.5 µM; in the data active = inhibition above about 41%;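 note: 0% = neutral control wells and 100% = reference inhibitor control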
Active calls of the source: *; · = no result shown.

SMILES	LGR2 antag	EWS-Fli block	TRPM1 prom inh	Shn3 inh set2	PAX8 inh HTS	EBV LMP1 NFkB
Cc1ccnc(NC(=O)c2sc3ccccc3c2Cl)c1	87*	·	5	9	-159	61*
CN(C)S(=O)(=O)c1ccc(-c2csc(N/N=C/c3ccc(O)cc3)n2)cc1	6	56*	72*	27	30	-35
C[C@H]1CCCCO[C@H](CN(C)Cc2ccc(Cl)c(Cl)c2)[C@@H](C)CN([C@@H](C)CO)C(=O)c2cc(NC(=O)Nc3ccc(F)cc3)ccc2O1	19	0	·	·	92*	·
Oc1c(N=Nc2ccc(F)cc2)ccc2ccccc12	7	4	-11	-56	-41	-45
COc1ccccc1N1CCN(CCCNC(=O)C2CCCN(c3ncnc4c3nc3n4CCCCC3)C2)CC1 (configuration not stated)	-18	14	-10	30	14	66*
O=C(Nc1ccc(-c2nc3ccccc3o2)cc1)C1CCCO1 (configuration not stated)	·	·	-38	-16	·	-11
O=C(Nc1ccccc1)c1cc(C2CCCN(C(=O)C/C=C/c3ccccc3)C2)on1 (configuration not stated)	-40	-15	·	-37	-21	·
O=C(Nc1ccncc1)c1cccc(S(=O)(=O)N2CCc3ccccc32)c1	22	32	18	91*	33	22
O=C(C[C@H]1CC[C@@H]2[C@H](COC[C@H](O)CN2C(=O)Nc2ccc3c(c2)OCO3)O1)N1CCN(c2ccccc2)CC1	-33	·	·	·	·	·
CCOC(=O)N/N=C/c1ccc(N(CC)CC)cc1O	-70	·	-29	-55	-39	-14
O=C(c1ccc(S(=O)(=O)Cc2ccccc2Cl)c([N+](=O)[O-])c1)N1CCN(c2ccccn2)CC1	49	9	74*	-3	53	36
C/C=C/c1cnc2c(c1)C(=O)N([C@@H](C)CO)C[C@@H](C)[C@@H](CN(C)Cc1cccc(C(=O)O)c1)O2	4	-12	·	·	0	·
CC(C)NC(=O)Nc1ccc2c(c1)C(=O)N([C@H](C)CO)C[C@@H](C)[C@H](CN(C)S(=O)(=O)c1ccc(F)cc1)OCCCC[C@@H](C)O2	16	6	·	·	13	·
COc1ccc(NC2=NCC(Cc3ccc(Br)cc3)S2)cc1 (configuration not stated)	-4	12	59	37	6	66*
CCOc1cccc(C=NNC(=O)C(=O)Nc2cccc(C(F)(F)F)c2)c1O	28	14	·	·	70*	·
O=C(C[C@@H]1C[C@H]2c3cc(NC(=O)C4CCC4)ccc3O[C@H]2[C@H](CO)O1)NCc1cc(F)ccc1F	3	7	·	·	17	·
Fc1cccc(Cl)c1/C=N/n1c(-c2cccnc2)n[nH]c1=S	2	-12	-1	1	-18	52*
CCC(=O)N1C[C@H](C)[C@@H](OC)CN(C)C(=O)c2ccc(NC(=O)Nc3ccc(Cl)cc3)cc2OC[C@@H]1C	0	53*	·	·	·	·
C[C@@H]1CN([C@H](C)CO)C(=O)c2cc(-c3ccccc3)cnc2O[C@@H]1CN(C)Cc1cccnc1	-1	-20	·	·	·	·
COc1cccc(C(=O)n2c(SC)nc3cc4c(cc32)OCCO4)c1	-19	-37	-1	-1	·	4
C[C@@H]1CN([C@H](C)CO)C(=O)c2cc(NS(=O)(=O)c3cccs3)ccc2O[C@@H](C)CCCCO[C@H]1CN(C)S(=O)(=O)c1ccc(Cl)cc1	0	3	·	·	18	·
Cc1c(C)n(CC(O)CN2CCN(C)CC2)c2ccccc12 (configuration not stated)	-5	0	3	-12	23	60*
O=C(NC(=S)N1CCN(Cc2ccc3c(c2)OCO3)CC1)c1cccc(Br)c1	-10	17	2	14	76*	15
C[C@H]1CN([C@@H](C)CO)C(=O)c2cccc(NS(=O)(=O)c3ccc(Cl)cc3)c2O[C@H]1CN(C)Cc1ccc(Cl)c(Cl)c1	8	0	·	·	11	·
CC1=C(C(=O)OCc2ccc3c(c2)OCO3)C(c2ccc(F)cc2)NC(=O)N1 (configuration not stated)	28	·	46	7	·	79*
SMILES	LGR2 antag	EWS-Fli block	TRPM1 prom inh	Shn3 inh set2	PAX8 inh HTS	EBV LMP1 NFkB
CO[C@H](CN(C)S(=O)(=O)c1ccc(Cl)cc1)[C@@H](C)CN(Cc1ccccc1Cl)[C@@H](C)CO	-1	14	·	·	·	·
COc1ccc(NC(=O)Nc2ccc3c(c2)C(=O)N([C@H](C)CO)C[C@H](C)[C@H](CN(C)S(=O)(=O)c2cccs2)OCCCC[C@H](C)O3)cc1	6	4	·	·	·	·
COc1ccc(-n2c(-c3ccccc3)c[n+]3c2CCC3)cc1	10	17	44	34	45	24
COc1ccc2c3c([nH]c2c1)[C@@H](CO)N(C(=O)NC1CCCC1)CC31CN(S(C)(=O)=O)C1	-4	15	·	·	·	·
O=C(Nc1ccc2c(c1)OCO2)N[C@H]1CC[C@H](CCNC(=O)C2CCCC2)O[C@@H]1CO	-7	6	·	·	-10	·
O=C(Cc1ccccn1)N[C@H]1CC[C@H](CCn2cc(-c3ccccc3)nn2)O[C@@H]1CO	-1	-6	·	·	79*	·
C[C@H]1CN([C@@H](C)CO)C(=O)Cc2cc(NS(=O)(=O)c3ccc(Cl)cc3)ccc2O[C@H]1CN(C)Cc1ccc(C(F)(F)F)cc1	0	-11	·	·	-17	·
O=[N+]([O-])c1cc(-c2nnc(-c3ccccc3)o2)ccc1Oc1ccc(Cl)cc1	-53	-51	5	-13	98*	-11
O=C(C[C@@H]1CC[C@H]2[C@@H](COC[C@H](O)CN2Cc2ccc(Oc3ccccc3)cc2)O1)Nc1nccs1	6	11	·	·	66*	·
O=C(CN1CCOCC1)NCC[C@@H]1CC[C@@H](NC(=O)Nc2ccc(F)cc2)[C@@H](CO)O1	-10	3	·	·	4	·
N#CC1=C(N)C(C#N)(C#N)[C@H](c2cccnc2)[C@H]2CN(C(=O)OCc3ccccc3)CC=C12	9	2	9	-18	13	2
Cc1ccc(N(C(=O)c2cc3ccccc3oc2=O)C2C=CS(=O)(=O)C2)cc1 (configuration not stated)	13	11	-11	2	77*	-7
COCCNc1nc(NCc2ccc(NC(C)=O)cc2)c2sc(-c3ccccc3)cc2n1	34	43	·	32	86*	·
CN1[C@H](C(=O)NC2CCCC2)[C@@H](CO)[C@@H]2Cn3c(ccc(/C=C/c4ccccc4)c3=O)[C@@H]21	-5	3	·	·	·	·
OCCN(CCO)CC(O)COc1ccc(Br)cc1 (configuration not stated)	11	8	-4	-16	-1	8
CO[C@@H]1CN(C)C(=O)c2ccc(NC(=O)c3ccc(-c4ccccc4)cc3)cc2OC[C@H](C)NC[C@@H]1C	7	14	·	·	65*	·
O=C(N/N=C/c1sc(N2CCOCC2)nc1-c1ccccc1)c1cccc(S(=O)(=O)N2CCOCC2)c1	-4	11	65*	84	50	30
CC(=O)Nc1ccc(S(=O)(=O)NC(C)C(=O)NCC(c2ccco2)N2CCCCC2)cc1 (configuration not stated)	-11	-5	·	15	2	0
C[C@H](CO)N1C[C@H](C)[C@@H](CN(C)S(=O)(=O)c2ccc(Cl)cc2)OCCCC[C@H](C)Oc2ccc(NS(=O)(=O)c3cccs3)cc2C1=O	5	18	·	·	80*	·
COc1ccc(COc2cc(-c3cccc(OC)c3)nc3ccc(NC(=O)c4ccc(OC)cc4)cc23)cc1	-6	48	12	19	78*	3

Screens deposited in PubChem BioAssay by Broad Institute.
